Measured values taken from PubChem BioAssay AID1850 (Southern Research Specialized Biocontainment Screening …, 2009).
In all, about 310,000 compounds went through this assay and about 1,000 (0.32%) were called active. How the calls were made is not given here. Only a sample is shown. Potency and affinity values are given separately.

Test: Inhibition of PhoP regulon, Salmonella typhi GFP reporter cells, confirmation, 4 h (AID 1850);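 further: 0% = induced wells with vehicle and 100% = uninduced wells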
Settings: Salmonella Typhi PhoP-promoter GFP reporter, fluorescence, at 50 µM, hits give high values

SMILES | inhibition
O=C(c1nc2ccccn2c1CNCCn1ccc2ccccc21)N1CCOCC1 | -10.1% (inactive)
COc1ccccc1-c1ccc2nnc(SCC(=O)N3CCCC3)n2n1 | 3.68% (inactive)
Cc1ccc(-n2c3nc(=O)n(C)c(=O)c-3cc3ccccc32)cc1 | 8.69% (inactive)
CCn1nc(-c2ccccc2)nc2c(=O)n(C)c(=O)nc1-2 | 14.7% (inactive)
Cn1nc(-c2ccccn2)nc2c(=O)n(C)c(=O)nc1-2 | 13.1% (inactive)
Cc1ccccc1-n1c2nc(=O)n(C)c(=O)c-2cc2ccccc21 | -5.45% (inactive)
Nc1nonc1-n1nnc(C(=O)N/N=C/c2ccc(F)cc2)c1-c1ccc2c(c1)OCO2 | 3.99% (inactive)
CC(C)c1ccc(NC(=O)C2CCN(S(C)(=O)=O)CC2)cc1 | 9.77% (inactive)
O=C(CN1CCN(c2ccccn2)CC1)NC1CCCC1 | -2.6% (inactive)
CC[C@H]1OC(=O)[C@H](C)[C@@H](O[C@H]2C[C@@](C)(OC)[C@@H](O)[C@H](C)O2)[C@H](C)[C@@H](O[C@@H]2O[C@H](C)C[C@H](N(C)C)[C@H]2O)[C@](C)(O)C[C@@H](C)C(=NOCOCCOC)[C@H](C)[C@@H](O)[C@]1(C)O | -1.81% (inactive)
CCC1OC(=O)C(C)C(OC2C[C@@](C)(OC)C(O)C(C)O2)C(C)C(O[C@@H]2OC(C)CC(N(C)C)C2O)[C@](C)(O)CC(C)C(=NOCOCCOC)C(C)C(O)[C@]1(C)O (stereo partly specified) | 2.39% (inactive)
CCOC(=O)CCC(=O)O[C@H]1[C@H](O[C@@H]2[C@@H](C)[C@H](O[C@H]3C[C@@](C)(OC)[C@@H](O)[C@H](C)O3)[C@@H](C)C(=O)O[C@H](CC)[C@@](C)(O)[C@H](O)[C@@H](C)C(=O)[C@H](C)C[C@@]2(C)O)O[C@H](C)C[C@@H]1N(C)C | 12.7% (inactive)
COc1ccccc1C(C(=O)NCc1ccc(F)cc1)N(C(=O)c1csnn1)C1CC1 (stereo unspecified) | -0.44% (inactive)
CCN(CC)S(=O)(=O)c1ccc(OC)c(NC(=O)c2ccc(-n3cncn3)c([N+](=O)[O-])c2)c1 | 1.29% (inactive)
O=C(Cn1c(=O)oc2ccccc21)NCCc1ccccc1 | -10.1% (inactive)
Cc1cc(C)cc(NC(=O)CSc2nccn2Cc2ccco2)c1 | -0.51% (inactive)
OCCCCNCc1ccc(OCc2ccccc2Cl)cc1 | 26.2% (inactive)
COc1cc(CNCCc2ccccc2)ccc1OCc1ccc(Cl)nc1 | 26.7% (inactive)
COc1ccccc1CCNCc1ccc(OC)c(OCc2ccccc2)c1 | -4.13% (inactive)
COc1cc(CNCCO)cc(Cl)c1OCc1ccccc1Cl | -3.95% (inactive)
COc1cc(CNC2CCCC2)cc(Cl)c1OCc1ccc(F)cc1 | 7.58% (inactive)
COc1cc(CNC2CCCC2)cc(Cl)c1OCc1ccccc1F | 11.7% (inactive)
OCCNCc1ccc(OCc2ccc(Cl)cc2Cl)cc1 | 6.74% (inactive)
COc1cc(CNCCO)cc(Br)c1OCc1ccccc1Cl | 9.5% (inactive)

SMILES | inhibition
CC1(C)CC(=O)C2=C(C1)OC(N)=C(C#N)C21C(=O)N2CCCc3cccc1c32 (stereo unspecified) | -2.22% (inactive)
CN(C(=O)COC(=O)c1ccc2[nH]c3c(c2c1)CCCC3)C1CCS(=O)(=O)C1 (stereo unspecified) | -8.01% (inactive)
Cc1ccc(OCCCCN2CCC(C)CC2)cc1 | 15.9% (inactive)
COc1cc(CNCc2ccccc2)cc(Cl)c1OC | 4% (inactive)
CCOc1cc(CNCCO)cc(Br)c1OCc1ccc(Cl)cc1Cl | 8.42% (inactive)
CCOc1cc(CNCCc2ccc(S(N)(=O)=O)cc2)cc(Cl)c1OCc1ccccc1 | 13% (inactive)
COc1cc(CNC(C)(C)CO)cc(Br)c1OCc1ccc(Cl)cc1Cl | 0.08% (inactive)
CC(C)c1ccc(Nc2c([N+](=O)[O-])c(=O)n(C)c3ccccc23)cc1 | 2.08% (inactive)
Cc1ccc2nsnc2c1S(=O)(=O)NCc1ccncc1 | -2.24% (inactive)
Cc1onc(-c2ccccc2)c1-c1nnc(-c2ccccc2C(F)(F)F)o1 | 0.63% (inactive)
C=CCN(c1nc(C)cc(OC)n1)S(=O)(=O)c1ccc(C)cc1 | 0.2% (inactive)
CC(C)(C)c1nnc(NC(=O)c2cccs2)s1 | 10.7% (inactive)
CN1CCN(c2ccc(C(F)(F)F)cc2N)CC1 | 2.28% (inactive)
Cc1nc2cc(C(F)(F)F)ccc2n1C | 1.93% (inactive)
O=C(Nc1ccccc1C(=O)Nc1ccccn1)c1cc(F)c(F)cc1Cl | -1.17% (inactive)
Cc1ccc[n+](-c2nc3ccccc3nc2[N-]S(=O)(=O)c2ccccc2)c1 | -11.4% (inactive)
O=C(/C=C/c1ccc2c(c1)OCO2)c1cccnc1 | 0.98% (inactive)
O=C(Cn1nc(C(F)(F)F)c2c1CCC2)Nc1ccccc1C(F)(F)F | -9.91% (inactive)
O=C(C[n+]1cc(-c2ccc(Cl)cc2)n2c1CCCCC2)c1ccccc1 | 1.54% (inactive)
CC1CCC(C(C)C)C(OC(=O)C[n+]2cc(-c3ccc(Cl)cc3)n3c2CCCCC3)C1 (stereo unspecified) | 10.8% (inactive)
COc1ccc(-c2c[n+](CC(=O)OC3CC(C)CCC3C(C)C)c3n2CCC3)cc1 (stereo unspecified) | 1.91% (inactive)
Cn1c(NC(=O)C[n+]2cc(-c3ccc(Cl)cc3)n3c2CCC3)cc(=O)n(C)c1=O | 11.1% (inactive)
CCc1ccc(Nc2nnc(SCc3cc(=O)n4ccsc4n3)s2)cc1 | -7.77% (inactive)
CCCCNCCCOc1cccc(Cl)c1 | 2.53% (inactive)

SMILES | inhibition
CCCCNCCCOc1cc(Cl)ccc1Cl | 6.78% (inactive)
O=C(NCCO)c1cccc(Cl)c1 | -3.96% (inactive)
O=C1CCC([N+](=O)[O-])C(c2cc3c(cc2Cl)OCO3)N1 (stereo unspecified) | 3.32% (inactive)
COC(=O)c1cc(C(=O)c2ccc(Cl)cc2)n2c(=O)/c(=C\N(C)C)sc12 | 4.66% (inactive)
O/N=C/c1ccc(OCc2ccccc2)c(Br)c1 | 17.4% (inactive)
O/N=C/c1ccc(OCc2ccccc2F)c(Cl)c1 | -2.37% (inactive)
Cc1cc(C)cc(NC(=O)CSc2nc3ccccc3nc2N2CCCC2)c1 | 11.5% (inactive)
OCCNc1c2c(nc3ccccc13)CCCC2 | -3.18% (inactive)
Fc1cccc(NCCc2c[nH]c3ccccc23)n1 | 3.37% (inactive)
CNCCc1c[nH]c2ccccc12 | 10.1% (inactive)
CN(C)CCCNc1c2c(nc3ccccc13)CCC2 | 5.26% (inactive)
CN(C)CCCNc1nc(-c2ccccc2)nc2ccccc12 | -2.17% (inactive)
OCCNc1c2ccccc2nc2ccccc12 | 11.8% (inactive)
N#CCCN(C(=O)COC(=O)c1ccc(CNS(=O)(=O)c2ccc(F)c(Cl)c2)cc1)c1ccc(F)cc1 | -2.96% (inactive)
Cc1ccc(CNC(=O)C2CCCN(c3nn4c(=O)cc(C)nc4s3)C2)cc1 (stereo unspecified) | -0.07% (inactive)
CCC1=C2CC[C@H]3C(=O)N(C)C(=O)[C@H]3[C@H]2[C@@]2(Cc3ccccc3)C(=NCC(=O)OC)OC(=O)N2C1=O | -11.3% (inactive)
CC(Sc1nnc(-c2ccccc2Br)o1)C(=O)N1CCOCC1 (stereo unspecified) | 0.36% (inactive)
O=C(NCC1CCCO1)c1cccc(NC(=O)c2ccc(Br)cc2)c1 (stereo unspecified) | -6.91% (inactive)
CC(C)c1ccc(NC(=O)CSc2nc3ccsc3c(=O)n2Cc2ccc(C(=O)O)cc2)cc1 | -12% (inactive)
COC(=O)CC1=C(C(=O)OC)C(c2ccc3c(c2Cl)OCO3)C(C#N)=C(N)O1 (stereo unspecified) | -2.85% (inactive)
CCC(=C(c1ccc(OC)cc1)c1ccc(OC)cc1)c1cn(CC(O)CN(CCO)CCO)c2ccccc12 (stereo unspecified) | 1.98% (inactive)
COc1ccccc1-n1c(SCC(=O)Nc2ccc(F)cc2)nc2c(c1=O)SCC2 | 4.39% (inactive)
C=CCn1c2ccccc2n2nc(C)c(=O)nc12 | 5.77% (inactive)
COc1ccc(/C=C/C(=O)NCCCc2ccccc2)cc1 | 2.3% (inactive)

SMILES | inhibition
COc1ccc(NC(=O)Cc2ccccc2)cc1 | -3.71% (inactive)
CCNC(=S)N1CCNC(=O)C1CC(=O)OC (stereo unspecified) | -0.49% (inactive)
CCCSC(=S)NC1CCS(=O)(=O)C1 (stereo unspecified) | 14.2% (inactive)
C=CCSC(=S)NC1CCS(=O)(=O)C1 (stereo unspecified) | 4.24% (inactive)
COCCSc1nnc(NC(=O)C2CCCO2)s1 (stereo unspecified) | -16.4% (inactive)
Oc1c(C(c2ccc(Cl)cc2)N2CCCC2)cc(Cl)c2cccnc12 (stereo unspecified) | -16.5% (inactive)
Oc1c(C(c2ccccn2)N2CCC(Cc3ccccc3)CC2)cc(Cl)c2cccnc12 (stereo unspecified) | -1.4% (inactive)
Oc1c(C(c2ccccn2)N2CCCCC2)cc(Cl)c2cccnc12 (stereo unspecified) | 20.3% (inactive)
CC(=O)NC(c1ccc(C)cc1)c1cc(Cl)c2cccnc2c1O (stereo unspecified) | -5% (inactive)
CN1CCN(C(c2ccc(C(F)(F)F)cc2)c2cc(Cl)c3cccnc3c2O)CC1 (stereo unspecified) | 2.9% (inactive)
CN1CCN(C(c2ccccn2)c2cc(Cl)c3cccnc3c2O)CC1 (stereo unspecified) | -16.9% (inactive)
CCN1CCN(C(c2ccc(C(F)(F)F)cc2)c2ccc3cccnc3c2O)CC1 (stereo unspecified) | -8.31% (inactive)
CN1CCN(C(c2cccnc2)c2ccc3cccnc3c2O)CC1 (stereo unspecified) | 4.05% (inactive)
CCOCCOC(=O)c1ccc(-n2cncn2)nc1 | 19.6% (inactive)
Cn1c(NC(=O)CC2CCCCC2)cc(=O)n(C)c1=O | -13.1% (inactive)
C/C(=N\Nc1nc2ccccc2[nH]1)c1ccc2c(c1)OCCO2 | 11.8% (inactive)
COc1ccc(Br)cc1C(=O)NC(=S)Nc1c(C)n(C)n(-c2ccccc2)c1=O | 14.4% (inactive)
CC1(c2ccccc2)NC(=O)N(CC(=O)NCCC2=CCCCC2)C1=O (stereo unspecified) | 0.28% (inactive)
CCC[C@@H](CN[C@@H](CNC)C(C)C)NCCCCc1ccccc1 | 16.7% (inactive)
CCC[C@@H](CNC)NC[C@H](Cc1ccccc1)NCCCCc1ccccc1 | 3.99% (inactive)
CNC[C@H](CC1CCCCC1)NC[C@H](CO)NCCc1cccc(C(F)(F)F)c1 | 10.8% (inactive)
O=C(CC12CC3CC(CC(C3)C1)C2)NC(Cc1ccccc1)C(=O)O (stereo unspecified) | -9.42% (inactive)
CNC[C@H](CC1CCCCC1)NC[C@H](NCCC1CCCC1)[C@H](C)O | 22.8% (inactive)
CNC[C@H](CC1CCCCC1)NC[C@H](CO)NCC1(c2ccccc2)CC1 | -8.16% (inactive)
